A549 tox: Nrf2 qHTS screen for inhibitors: counterscreen for cytotoxicity. A549 ARE-Fluc cells, CellTiter-Fluor viability, 18-24 h. Potency, µM (top dose mostly 46 µM), for inactives: top-dose activity change, negative = cytotoxicity, usual class: inhibitors. 390,000 compounds, 0.16% hits. AID 504648, 2011; note: potency is the fitted concentration of half-maximal effect; % is set by controls: 0 for no effect and ±100 for the full control effect
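Cytotoxicity counterscreen: CellTiter-Fluor fluorescence was measured in A549 ARE_Fluc cells after 18-24 h of compound exposure in a concentration series. The subsequent BugLite luminescent read reports ARE-luciferase activity.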
PTAP TSG101 blk: qHTS Assay for Iinhibitors of HIV-1 Budding by Blocking the Interaction of PTAP/TSG101; Fluorescence polarization, FITC-PTAP peptide / Tsg101 binding; Potency, µM (highest dose often 115 µM), without a hit: top-dose activity change, negative = inhibition, actives largely listed as inhibitors; 340,000 tested, under 10 active; AID 493005, 2010; active = well fitted inhibition curve with a large enough effect in the main read-out, with a control signal flat, not every such curve was filed as active; inconclusive = small, poorly fitted or top-dose-only effect, or effect the other way, or a change in a side signal; inactive = no such curve, though single readings can be large or run the other way; note: potency is the fitted concentration of half-maximal effect; % of control where 0% means no effect
Target sequence (Q99816 whole entry, looked up): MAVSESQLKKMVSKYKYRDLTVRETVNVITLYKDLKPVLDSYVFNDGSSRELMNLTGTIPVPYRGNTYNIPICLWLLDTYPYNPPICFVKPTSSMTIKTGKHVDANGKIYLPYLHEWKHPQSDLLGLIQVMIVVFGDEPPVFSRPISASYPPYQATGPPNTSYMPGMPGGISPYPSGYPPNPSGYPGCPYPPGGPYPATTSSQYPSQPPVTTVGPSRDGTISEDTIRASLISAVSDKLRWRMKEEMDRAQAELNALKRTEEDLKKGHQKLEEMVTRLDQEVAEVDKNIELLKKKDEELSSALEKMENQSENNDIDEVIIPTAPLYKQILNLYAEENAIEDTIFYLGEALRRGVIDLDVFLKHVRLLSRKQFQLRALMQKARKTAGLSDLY
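Compounds were pin-transferred onto Tsg101 binding domain (10 uM final) in HEPES pH 7.5 buffer, then FITC-PTAP peptide was added at 50 nM final. After 20 min at RT, polarization reported peptide displacement across a qHTS concentration series.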
Glioma ERSR ind: qHTS for Inducers of the Endoplasmic Reticulum Stress Response (ERSR) in Human Glioma: qHTS; U87-MG GRP78 promoter luciferase reporter, 16 h; Potency, µM, without a hit: at the highest dose activation, usual class: activators; 420,000 compounds, 0.02% hits; AID 602332, 2012; note: potency is the fitted concentration of half-maximal effect; series mostly up to about 76 µM; % of control where 0% means no effect; nearly all actives have a fitted effect of over 35% in size
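Stably transfected U87-MG glioma cells carrying a GRP78-based luciferase sensor; 16 h compound incubation. Luminescence end-point read 10 min after Bright-Glo addition at room temperature.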
Nrf2 activator: qHTS of Nrf2 Activators. AREc32 ARE-luciferase reporter (MCF7-derived line), luminescence, 24 h. Potency, µM (top dose mostly 46.1 µM), without a hit: at the highest dose activation, usual class: activators. 410,000 compounds, 0.31% hits; note: potency is the fitted concentration of half-maximal effect; % of control where 0% means no effect; nearly all actives have a fitted effect of over 65% in size
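Cells of the AREc32 ARE-luciferase line are plated in OPTI-MEM containing 5% FBS and left overnight at 37 deg C. Compounds are pinned in, incubation continues 24 hr, and firefly luciferase signal is then measured.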
miR-21 reporter: qHTS Assay for Modulators of miRNAs and/orActivators of miR-21. Potency, µM (doses to about 38.3 µM), inactives show at the highest dose activity change, positive = activation, actives largely listed as activators. 340,000 tested, under 10 active. HeLa miR-21 FLuc reporter, luciferase, 48 h. AID 2288, 2010;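 note: % of control where 0% means no effect; miR-21 action dims this reporter so a rising signal means less miR-21 action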
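Using DMEM plus 10% FBS, HeLa miR-21-FLuc cells are incubated with test compounds (final up to about 40uM) for 48 hours; firefly luciferase signal is then imaged following reagent-mediated lysis.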
Nrf2 block: Nrf2 qHTS screen for inhibitors; A549 ARE-Fluc reporter, luciferase luminescence, 18-24 h; Potency, µM (top dose mostly 46 µM), inactives show top-dose activity change, negative = inhibition, actives largely listed as inhibitors; 360,000 compounds, 2.1% hits; AID 504444, 2011; note: potency is the fitted concentration of half-maximal effect; % is set by controls: 0 for no effect and ±100 for the full control effect; nearly all actives have a fitted effect of over 60% in size
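Quantitative HTS in A549 cells stably bearing an antioxidant response element-firefly luciferase construct. Inhibition of Nrf2-driven transcription was scored by luminescence after 18-24 h of compound exposure at 37 °C.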
* marks the source's active call; other numbers are inactive results. An excerpt weighted towards active compounds, which were near 2.1% of everything screened. Unless noted, calls come from the whole dose curve; as a rule, active = well fitted curve in the direction sought with a large enough effect; inconclusive = small, poorly fitted or top-dose-only effect, or another doubt; inactive = no such curve, though single readings can be large; an effect the other way counts as inactive or inconclusive.

How did O=C(CCS(=O)(=O)c1ccc(Cl)cc1)Nc1nc(-c2ccncc2)cs1 do in these assays?
A549 tox: 2%; PTAP TSG101 blk: 2%; Glioma ERSR ind: -6%; Nrf2 activator: 11µM*; miR-21 reporter: 22%; Nrf2 block: 5%

How did CC(N)C(=O)NCC(=O)NC1CSSCC(C(=O)O)NC(=O)C(CO)NC(=O)C(C(C)O)NC(=O)C(Cc2ccccc2)NC(=O)C(C(C)O)NC(=O)C(CCCCN)NC(=O)C(Cc2c[nH]c3ccccc23)NC(=O)C(Cc2ccccc2)NC(=O)C(Cc2ccccc2)NC(=O)C(CC(N)=O)NC(=O)C(CCCCN)NC1=O (configuration not stated) do in these assays?
Glioma ERSR ind: -2%

Results for Cc1ccc(-c2nc(CN(C)C3CCOCC3)c(C)o2)s1 ?
A549 tox: 4%; PTAP TSG101 blk: 0%; Glioma ERSR ind: 2%; Nrf2 activator: 0%; miR-21 reporter: 1%; Nrf2 block: -2%

What do the screens show for `O=C(NCc1ccccc1)n1cc(P(=S)(c2ccccc2)c2ccccc2)c2ccccc21`?
A549 tox: 1%; Nrf2 block: 8%

How did N/C(=N\OC(=O)c1ccco1)c1cccc(Br)c1 do in these assays?
A549 tox: 0%; PTAP TSG101 blk: -2%; Glioma ERSR ind: 8%; Nrf2 activator: 4.5µM*; miR-21 reporter: -63%; Nrf2 block: inconclusive

How did COc1cc(-c2nnc(COc3ccc4cc(Br)ccc4c3)o2)cc(OC)c1OC do in these assays?
A549 tox: 1%; PTAP TSG101 blk: -3%; Glioma ERSR ind: -1%; Nrf2 activator: 0%; miR-21 reporter: -1%; Nrf2 block: 3%

What do the screens show for `CCOc1ccc(N(CC)C(=O)c2cc3c(s2)-c2ccc(Cl)cc2SC3)cc1`?
A549 tox: inconclusive; Glioma ERSR ind: -1%; Nrf2 activator: 1%; miR-21 reporter: -16%; Nrf2 block: 16µM*

Results for Cc1nc2sccn2c1CN1Cc2ccccc2OC(c2ccccc2F)C1 (configuration not stated) ?
Glioma ERSR ind: 0%

What do the screens show for `Cc1ccc(NC(=O)Cn2c(=O)c3cccn3c3ccccc32)c(C)c1`?
A549 tox: 5%; PTAP TSG101 blk: -2%; Glioma ERSR ind: -1%; Nrf2 activator: 0%; miR-21 reporter: 0%; Nrf2 block: -10%

Results for Cc1cccc(NC(=S)/N=C(\N)Nc2nc(C)c3ccc(C)cc3n2)c1 ?
A549 tox: inconclusive; PTAP TSG101 blk: -1%; Glioma ERSR ind: -4%; Nrf2 activator: 4%; miR-21 reporter: 22%; Nrf2 block: 15µM*

How did CN(C)C1CCN(CCCOc2ccc(-c3ccc(C#N)cc3)cc2)C1 (configuration not stated) do in these assays?
Glioma ERSR ind: 4%

What do the screens show for `CCn1c(SCC(=O)N/N=C/C=C\c2ccccc2[N+](=O)[O-])nnc1-c1ccccc1`?
A549 tox: -17%; PTAP TSG101 blk: -3%; Glioma ERSR ind: -1%; Nrf2 activator: 16%; miR-21 reporter: -2%; Nrf2 block: 16µM*

Results for Cc1ccc(C(=O)NCCc2nnc3n2CCN(Cc2ccnc4ccccc24)CC3)c(C)c1 ?
Glioma ERSR ind: -3%

Results for Cc1cccc(Cc2c(C)nc3c(C(=O)NCc4ccco4)cnn3c2C)c1 ?
A549 tox: inconclusive; PTAP TSG101 blk: -2%; Glioma ERSR ind: 4%; Nrf2 activator: 15%; miR-21 reporter: 19%; Nrf2 block: 23µM*

Results for CC(C)C(NS(C)(=O)=O)c1nnc2n1CCN(Cc1ccc(Cl)cc1)CC2 (configuration not stated) ?
Glioma ERSR ind: -4%

Results for COc1ccc(C(=O)Nc2nnc(-c3ccc(F)cc3)s2)c(OC)c1 ?
A549 tox: -1%; PTAP TSG101 blk: 0%; Glioma ERSR ind: -3%; Nrf2 activator: 0%; miR-21 reporter: -6%; Nrf2 block: 16µM*

What do the screens show for `COc1cc(-c2nnc(NC(=O)CCS(=O)(=O)c3ccc(F)cc3)o2)cc(OC)c1OC`?
A549 tox: -7%; PTAP TSG101 blk: -6%; Glioma ERSR ind: 4%; Nrf2 activator: 25%; Nrf2 block: -2%

Results for O=C(COC(=O)CNC(=O)c1ccccc1)Nc1cc(C(F)(F)F)ccc1Cl ?
A549 tox: -1%; Nrf2 block: 16%

Results for O=C(NNC(=O)c1ccc([N+](=O)[O-])o1)c1ccccc1 ?
A549 tox: inconclusive; PTAP TSG101 blk: -6%; Glioma ERSR ind: inconclusive; Nrf2 activator: 22µM*; miR-21 reporter: 28%

Results for O=C(Nc1cccc(S(=O)(=O)N2CCCCCC2)c1)c1ccc(Cl)nc1 ?
A549 tox: inconclusive; PTAP TSG101 blk: -5%; Glioma ERSR ind: -3%; Nrf2 activator: 3%; Nrf2 block: 21µM*

How did N/C(=N\OC(=O)/C=C/c1ccccc1)c1ccccc1 do in these assays?
A549 tox: -8%; PTAP TSG101 blk: -7%; Glioma ERSR ind: 9%; Nrf2 activator: 11µM*; miR-21 reporter: -52%; Nrf2 block: inconclusive

Results for CCC(=O)Nc1cccc(C(=O)/C=C/c2ccc(F)cc2)c1 ?
A549 tox: inconclusive; PTAP TSG101 blk: -12%; Glioma ERSR ind: -5%; Nrf2 activator: -3%; miR-21 reporter: inconclusive; Nrf2 block: 23µM*

Results for COc1ccc(S(=O)(=O)N2CCOCC2)cc1NC(=O)CN(C)Cc1c(F)cccc1Cl ?
A549 tox: -8%; PTAP TSG101 blk: 2%; Glioma ERSR ind: -4%; Nrf2 activator: 1%; miR-21 reporter: 7%; Nrf2 block: 21µM*

What do the screens show for `c1cc(-c2cc3cc4c(cc3cn2)OCO4)cs1`?
A549 tox: 10%; Glioma ERSR ind: -1%; Nrf2 activator: inconclusive; Nrf2 block: inconclusive

Results for COc1cc(OC)c2nc(-c3cc4c(c(OC)c3)OCCN(C(=O)C(C)c3n[nH]c(=O)c5ccccc35)C4)cc(C)c2c1 (configuration not stated) ?
Glioma ERSR ind: -3%

Results for CCN(Cc1ccccc1)S(=O)(=O)c1ccc(C(=O)Nc2nnc(C3CC3)o2)cc1 ?
A549 tox: -19%; PTAP TSG101 blk: -8%; Glioma ERSR ind: -3%; Nrf2 activator: -2%; miR-21 reporter: 29%; Nrf2 block: 8.2µM*
